The target of one experiment is Albumin (Bos taurus) (UniProt P02769). Nature of the experiment: compounds binding labelled BSA control protein – biochemical, small-molecule microarray, Alexa647 label, 635/667 nm fluorescence, artefact control for SMM control protein annotation, profiling panel (AID 1118).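 Also: score merges 667 nm emission intensity and signal-to-noise per printed compound spot.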 The following applies: BSA-A647 binding, fluorescence 635 nm, higher = more signal.
Experiment [1] in a line: probe aXIP binding to arrayed compounds – biochemical, NeuroSMM set, 635/667 nm fluorescence, primary screen (AID 1119).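 Also: probe is the protein aXip251-270 applied at 1 µg/mL to compound-printed slides; binding of probe to printed compounds measured as 667 nm fluorescence plus signal to noise.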 The following applies: small-molecule microarray, higher = more signal, called active from +8 up or from −8 down.
A short description of experiment [2]: probe aNOTCH3 binding on compound microarray – biochemical, small-molecule microarray, 635/667 nm fluorescence, primary screen (AID 1120).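 Also: probe is a biotin-tagged antibody raised against NOTCH3 rather than NOTCH3 protein; score merges spot fluorescence near 667 nm with spot signal to noise.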 The following applies: higher = more signal.
The nature of experiment [3]: probe aNOTCH2 binding on compound microarray – biochemical, small-molecule microarray, 635/667 nm fluorescence, primary screen (AID 1121).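 Also: score merges feature fluorescence read at 667 nm with its signal to noise.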 The following applies: higher = more signal.
Experiment [4] deals with Carbonic anhydrase 2 (Homo sapiens) (UniProt P00918). In words: compounds binding carbonic anhydrase 2 – biochemical, small-molecule microarray, Alexa647-labelled CAII, profiling panel (AID 1122). To be noted: CAII-A647 binding fluorescence, higher = more signal.
Experiment [5] can be described thus: COS7 lysate on small-molecule microarray, probe aHis, 635 nm (AID 1123).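 Also: z-score combines 667nm fluorescence intensity with signal-to-noise per printed compound spot.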 To be noted: COS7 cell lysate, fluorescence, higher = more signal.
The nature of experiment [6]: probe aLAP1 signal on lysate-treated microarray – cell lysate, small-molecule microarray, COS7 lysate, primary screen (AID 1124).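 Also: lysate comes from COS7 cells expressing LAP1 and is applied at 0.3 µg/mL; score merges spot fluorescence near 667 nm with signal-to-noise over triplicate slides.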 To be noted: probe aLAP1, fluorescence, higher = more signal.
In another experiment the test system is Sam68 (KHDRBS1). In words: compounds binding KHDRBS1 protein – biochemical, small-molecule microarray, 635 nm fluorescence, primary screen (AID 1125).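 Also: score merges 667 nm channel intensity with signal to noise over triplicate slides.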 To be noted: higher = more signal.
The test system of experiment [7] is Chordin-like protein 2 (CHRDL2). In words: compounds binding chordin-like 2 – biochemical, small-molecule microarray, 635 nm fluorescence, primary screen (AID 1126).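 Also: printed compound slides probed with Chrdl2 protein at 4 µg/mL for 1 h at 4 C; score merges 667 nm emission intensity with signal to noise over three replicate slides.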 To be noted: fluorescence 635 nm, higher = more signal.
Experiment [8] deals with Concanavalin-A (Canavalia ensiformis) (UniProt P02866). In words: compounds binding concanavalin A lectin – biochemical, small-molecule microarray, Alexa647 label, 635 nm, artefact control for SMM control protein annotation, primary screen (AID 1127).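 Also: z combines 667 nm emission intensity with signal-to-noise across three replicate slides.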 To be noted: ConA-A647 binding fluorescence, higher = more signal.
Sequence of Concanavalin-A (Canavalia ensiformis) (P02866 whole entry, looked up): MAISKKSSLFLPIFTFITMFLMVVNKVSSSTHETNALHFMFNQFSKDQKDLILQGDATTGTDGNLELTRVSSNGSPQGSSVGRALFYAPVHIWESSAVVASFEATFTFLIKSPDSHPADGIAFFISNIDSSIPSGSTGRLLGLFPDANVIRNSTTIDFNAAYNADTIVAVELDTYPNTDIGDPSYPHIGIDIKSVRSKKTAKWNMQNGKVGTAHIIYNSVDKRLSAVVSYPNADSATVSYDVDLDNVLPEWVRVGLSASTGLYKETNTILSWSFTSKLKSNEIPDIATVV
Experiment [9] is described as follows: compounds binding Alexa647 anti-His antibody – biochemical, small-molecule microarray, 635 nm fluorescence, artefact control for SMM control protein annotation, primary screen (AID 1128).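 Also: score merges feature fluorescence with signal-to-noise for each printed compound spot.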 The following applies: higher = more signal.
For experiment [10], the system named is Human papillomavirus type 1a E7 protein (residues 1-88). In words: HPV1a E7 small-molecule binders, primary screen, biochemical, small-molecule microarray, residues 1-88, 635 nm (AID 1129). To be noted: small-molecule microarray binding, fluorescence 635 nm; higher = more signal.
Experiment [11] concerns the target Focal adhesion kinase 1 (Homo sapiens) (UniProt Q05397). Nature of the experiment: PTK2 protein binding on printed compound slides – biochemical, small-molecule microarray, 635/667 nm fluorescence, BSA, DTT, primary screen (AID 1130).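 Also: composite of spot emission at 667 nm and signal to noise over triplicate slides.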 To be noted: 635 nm fluorescence, higher = more signal.
The subject of experiment [12] is Fibrinogen (Alexa647-labelled). In words: Alexa647-fibrinogen binding to printed small molecules – biochemical, small-molecule microarray, 635/667 nm fluorescence, artefact control for SMM control-protein annotation, profiling panel (AID 1131).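 Also: z-score merges 667 nm fluorescence with per-spot signal-to-noise over triplicate slides.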 To be noted: fibrinogen-A647 binding fluorescence, higher = more signal.
For experiment [13], the target named is Follistatin (Homo sapiens) (UniProt P19883). In words: FST protein binding to printed compounds – biochemical, small-molecule microarray, 635/667 nm fluorescence, primary screen (AID 1132). The following applies: 635 nm fluorescence, higher = more signal.
Sequence of Follistatin (Homo sapiens) (P19883 whole entry, looked up): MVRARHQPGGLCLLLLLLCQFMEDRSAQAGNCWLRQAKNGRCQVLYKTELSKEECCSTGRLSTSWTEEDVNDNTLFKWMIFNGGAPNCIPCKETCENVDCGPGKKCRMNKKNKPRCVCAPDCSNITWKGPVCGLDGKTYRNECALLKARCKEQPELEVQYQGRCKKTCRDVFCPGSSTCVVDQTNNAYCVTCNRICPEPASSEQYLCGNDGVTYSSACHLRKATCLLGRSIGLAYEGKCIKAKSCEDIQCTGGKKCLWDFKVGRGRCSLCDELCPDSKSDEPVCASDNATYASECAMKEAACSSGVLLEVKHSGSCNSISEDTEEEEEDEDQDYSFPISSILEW
The target of experiment [14] is Fibroblast growth factor 2 (Homo sapiens) (UniProt P09038). In words: basic fibroblast growth factor binding to printed compounds – biochemical, small-molecule microarray, 635/667 nm fluorescence, primary screen (AID 1133). The following applies: FGF2, fluorescence 635/667, higher = more signal.
Sequence of Fibroblast growth factor 2 (Homo sapiens) (P09038 whole entry, looked up): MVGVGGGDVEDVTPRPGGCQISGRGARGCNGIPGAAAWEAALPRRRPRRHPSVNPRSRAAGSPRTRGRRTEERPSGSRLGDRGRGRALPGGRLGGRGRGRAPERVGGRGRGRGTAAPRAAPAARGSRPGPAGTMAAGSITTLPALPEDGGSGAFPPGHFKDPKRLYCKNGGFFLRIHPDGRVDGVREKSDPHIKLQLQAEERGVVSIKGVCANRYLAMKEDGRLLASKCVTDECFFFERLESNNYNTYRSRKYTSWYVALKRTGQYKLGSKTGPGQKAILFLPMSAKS
The nature of experiment [15]: JC-1 mitochondrial potential readout, lung cancer cells – cell-based, A549, JC-1 fluorescence, basal, 24 h, 100 nL, profiling panel (AID 1138).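 Also: A549 lung adenocarcinoma cells under basal conditions with no added stimulus; test concentration not given here.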 To be noted: higher = more signal.
The test system of a further experiment is Lefty1. In words: Lefty1 protein binding to printed compounds – biochemical, small-molecule microarray, 635/667 nm fluorescence, primary screen (AID 1139). The following applies: fluorescence 635/667, higher = more signal.
Experiment [16] relates to wheat germ agglutinin (Triticum aestivum), Alexa647-labelled. Nature of the experiment: Alexa647-WGA lectin binding to printed small molecules – biochemical, small-molecule microarray, 635/667 nm fluorescence, artefact control for SMM control-protein annotation, profiling panel (AID 1140).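 Also: score merges 667 nm feature emission with signal to noise over triplicate slides.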 To be noted: WGA-A647 binding, 635 nm fluorescence, higher = more signal.
Experiment [17] has as its target Luciferin 4-monooxygenase (Photinus pyralis) (UniProt P08659). Nature of the experiment: inhibition of purified Photinus pyralis luciferase – biochemical, luminescence, purified enzyme, 2006 set, primary screen (AID 1141).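 Also: cell-free assay with purified firefly luciferase at 100 ng per well in PBS; test concentration not given here.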 To be noted: purified firefly luciferase, SteadyGlo luminescence, 30 min; higher = more signal, called active from +8 up or from −8 down.

Structures are written as SMILES. Activity calls are given as the source filed them.

For six molecules, composite z-score, composite Z-score and z-score results are on record in PubChem BioAssay.

Sequence of Luciferin 4-monooxygenase (Photinus pyralis) (P08659 whole entry, looked up): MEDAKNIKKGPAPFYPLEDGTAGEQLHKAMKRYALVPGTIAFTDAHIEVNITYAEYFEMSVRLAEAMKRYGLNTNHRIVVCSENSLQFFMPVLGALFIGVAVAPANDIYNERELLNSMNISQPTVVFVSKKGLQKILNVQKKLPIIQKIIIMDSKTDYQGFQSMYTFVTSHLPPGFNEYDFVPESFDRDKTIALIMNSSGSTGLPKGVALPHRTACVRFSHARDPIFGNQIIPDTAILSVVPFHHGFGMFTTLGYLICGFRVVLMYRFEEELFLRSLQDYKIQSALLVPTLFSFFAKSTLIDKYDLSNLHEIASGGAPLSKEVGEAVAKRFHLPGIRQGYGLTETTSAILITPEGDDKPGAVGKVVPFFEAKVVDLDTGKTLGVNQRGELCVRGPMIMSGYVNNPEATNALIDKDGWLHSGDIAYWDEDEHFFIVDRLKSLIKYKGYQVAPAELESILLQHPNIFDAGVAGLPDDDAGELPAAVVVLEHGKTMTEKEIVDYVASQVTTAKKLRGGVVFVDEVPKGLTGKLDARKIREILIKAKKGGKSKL
Sequence of Focal adhesion kinase 1 (Homo sapiens) (Q05397 whole entry, looked up): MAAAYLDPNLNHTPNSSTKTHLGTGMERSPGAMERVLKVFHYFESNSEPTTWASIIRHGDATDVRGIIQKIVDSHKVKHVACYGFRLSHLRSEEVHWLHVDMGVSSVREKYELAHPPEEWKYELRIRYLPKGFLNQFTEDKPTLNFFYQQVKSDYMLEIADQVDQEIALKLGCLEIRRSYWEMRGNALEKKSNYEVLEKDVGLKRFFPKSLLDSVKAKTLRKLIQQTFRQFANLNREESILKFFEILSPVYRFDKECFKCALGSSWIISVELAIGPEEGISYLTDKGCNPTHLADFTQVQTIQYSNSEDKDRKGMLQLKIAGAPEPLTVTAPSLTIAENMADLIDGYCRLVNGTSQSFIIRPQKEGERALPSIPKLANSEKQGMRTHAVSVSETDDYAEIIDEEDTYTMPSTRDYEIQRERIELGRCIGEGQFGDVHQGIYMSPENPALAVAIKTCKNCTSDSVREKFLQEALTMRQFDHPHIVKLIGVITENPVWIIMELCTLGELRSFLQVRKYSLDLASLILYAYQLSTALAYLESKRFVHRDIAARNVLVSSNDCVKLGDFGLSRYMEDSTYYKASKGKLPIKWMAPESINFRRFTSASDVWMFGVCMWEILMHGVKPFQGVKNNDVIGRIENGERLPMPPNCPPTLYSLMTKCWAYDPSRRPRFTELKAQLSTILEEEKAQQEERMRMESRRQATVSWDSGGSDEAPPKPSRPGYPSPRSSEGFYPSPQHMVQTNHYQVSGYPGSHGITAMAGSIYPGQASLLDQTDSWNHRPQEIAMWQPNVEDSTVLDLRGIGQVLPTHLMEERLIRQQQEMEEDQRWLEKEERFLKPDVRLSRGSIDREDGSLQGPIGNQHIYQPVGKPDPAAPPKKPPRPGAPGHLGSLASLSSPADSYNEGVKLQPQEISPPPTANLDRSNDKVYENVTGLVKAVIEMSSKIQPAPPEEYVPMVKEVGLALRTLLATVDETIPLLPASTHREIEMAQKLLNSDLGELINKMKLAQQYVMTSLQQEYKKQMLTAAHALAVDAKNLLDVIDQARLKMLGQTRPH
Sequence of Albumin (Bos taurus) (P02769 whole entry, looked up): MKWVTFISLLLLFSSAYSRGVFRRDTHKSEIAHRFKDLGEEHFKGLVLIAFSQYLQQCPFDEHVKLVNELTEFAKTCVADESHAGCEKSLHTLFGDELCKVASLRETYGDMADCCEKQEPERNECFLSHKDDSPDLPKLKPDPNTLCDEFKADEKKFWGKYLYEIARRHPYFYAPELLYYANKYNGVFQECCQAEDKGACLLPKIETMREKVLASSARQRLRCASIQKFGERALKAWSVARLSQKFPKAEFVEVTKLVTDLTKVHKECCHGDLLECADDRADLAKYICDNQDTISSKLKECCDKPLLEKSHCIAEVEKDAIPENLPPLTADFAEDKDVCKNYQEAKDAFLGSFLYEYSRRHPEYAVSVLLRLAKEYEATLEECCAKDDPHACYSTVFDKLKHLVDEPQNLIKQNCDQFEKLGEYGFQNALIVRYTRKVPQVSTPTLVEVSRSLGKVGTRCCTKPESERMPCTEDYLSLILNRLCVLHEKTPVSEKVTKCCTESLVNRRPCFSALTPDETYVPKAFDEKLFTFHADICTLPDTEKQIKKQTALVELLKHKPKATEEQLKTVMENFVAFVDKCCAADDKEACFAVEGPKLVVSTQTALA

Turning to `C=CC[C@]1(C(=O)NCC(O)CO)N=C(c2ccc(OCCCO)cc2)O[C@H]1c1ccccc1CN=[N+]=[N-]` (stereo not given in full), the composite z-score with Albumin (Bos taurus) was 0.0838; in experiment [2], -0.0362; in experiment [3] it was -0.0357; in [4], 0.522; in experiment [5] it was 3.12; in [6], 0.988. For the same molecule, the composite z-score in the experiment on Sam68 (KHDRBS1) was 0.605; in experiment [7] it was -1.33; in experiment [8], 0.148; in experiment [9], 2.81; in experiment [10], 1.22; in [11] it was -0.209. Moreover, the composite z-score in experiment [12] was -0.204; in [13], 0.875; in [14] it was 0.785; in the experiment with Lefty1, -0.0497; in experiment [16], 0.502. Moreover, the composite Z-score in experiment [1] is 0.58 (inactive). Further, the z-score in [15] was 0.895; in experiment [17], -0.154 (inactive).

In the case of `C=CCNC(=O)[C@@H]1[C@H]2C(=O)O[C@H](c3ccccc3)[C@H](c3ccccc3)N2[C@H](c2ccc(OCCO)cc2)[C@@]12C(=O)Nc1ccc(C#CC3=CCCCC3)cc12`, the composite z-score is 0.806 with Albumin (Bos taurus); 0.0493 in [2]; -0.145 in experiment [3]; 0.512 in experiment [4]; 1.33 in [5]; 0.402 in experiment [6]. Moreover, the composite z-score in the experiment on Sam68 (KHDRBS1) was determined as 1.3; in [7], 0.0821; in [8], 1.14; in experiment [9] it was 1.15; in experiment [10] it was 1.23; in experiment [11] it was 1.08. The composite z-score is 0.972 in [12]; 1.1 in experiment [13]; 0.582 in [14]; 1.11 with Lefty1; 0.898 in experiment [16]. Further, the composite Z-score in experiment [1] was 0.653 (inactive). Further, the z-score is -1.56 in experiment [15] and -0.806 (inactive) in experiment [17].

In the case of `COc1cccc(C)c1NC(=O)O[C@H]1[C@H](OC(=O)Nc2ccccc2)[C@@H](OC(=O)Nc2ccccc2)[C@@H](OC)O[C@@H]1CO`, the composite z-score was 0.541 with Albumin (Bos taurus); 0.163 in [2]; -0.0811 in experiment [3]; 0.461 in experiment [4]; 2.66 in [5]; 0.665 in [6]. Further, the composite z-score turned out to be 1.29 with Sam68 (KHDRBS1); 0.174 in experiment [7]; 1.08 in experiment [8]; 1.78 in [9]; 1.29 in [10]; 0.452 in [11]. Also, the composite z-score in [12] is 1.01; in experiment [13], 1.38; in experiment [14], 0.432; with Lefty1, 0.662; in experiment [16], 1.04. The composite Z-score in [1] is -0.376 (inactive). Moreover, the figures for the z-score in [15] and in experiment [17] were -1.54 and -0.321 (inactive), respectively.

`COC(=O)C[C@H]1O[C@]2(C(=O)N(C)c3ccccc32)[C@@H](C)[C@@H]1[Si](C)(C)c1ccccc1`: the composite z-score is -0.0967 with Albumin (Bos taurus); 0.16 in experiment [2]; -0.171 in experiment [3]; 0.288 in experiment [4]; 0.198 in [5]; 0.216 in [6]. Besides, the composite z-score in the experiment with Sam68 (KHDRBS1) stood at 0.898; in experiment [7], 0.816; in [8] it was 0.593; in experiment [9] it was 0.83; in [10], 0.941; in experiment [11], 0.764. For the same molecule, the composite z-score worked out at 0.794 in experiment [12]; 1.05 in [13]; 0.856 in experiment [14]; 0.966 with Lefty1; 0.219 in experiment [16]. For the same molecule, the composite Z-score in experiment [1] is -0.142 (inactive). Also, the z-score in experiment [15] is 0.186; in [17] it was 1.24 (inactive).

Take `C[C@]1(C(=O)NCC(F)(F)F)c2ccccc2C(=O)N(Cc2cc(C(F)(F)F)cc(C(F)(F)F)c2)[C@H]1c1ccc(CO)cc1`: the composite z-score with Albumin (Bos taurus) was 0.154; in experiment [2], -0.154; in experiment [3], -0.0226; in [4], 0.306; in experiment [5], 1.11; in experiment [6], 0.108. The composite z-score was 0.1 in the experiment with Sam68 (KHDRBS1); -0.404 in [7]; -0.522 in experiment [8]; 0.0266 in experiment [9]; 0.416 in [10]; 0.0715 in experiment [11]. The composite z-score was 0.412 in experiment [12]; -0.0478 in experiment [13]; 0.292 in experiment [14]; -0.541 in the experiment on Lefty1; -0.174 in experiment [16]. Besides, in experiment [1], the composite Z-score is 0.196 (inactive). The z-score is 1.23 in experiment [15] and -1.17 (inactive) in experiment [17].

Consider `COc1ccc(C(=O)Nc2cccc(CN3C(=O)[C@]4(O[C@H](CC(=O)N(CCO)Cc5ccccc5)[C@@H]([Si](C)(C)c5ccc(OC)cc5)[C@@H]4C)c4ccccc43)c2)cc1`, for which the composite z-score in the experiment with Albumin (Bos taurus) is -0.211; in experiment [2], 0.0141; in experiment [3] it was -0.046; in experiment [4], 0.325; in experiment [5], 1.51; in experiment [6] it was -0.0351. For the same molecule, the composite z-score in the experiment on Sam68 (KHDRBS1) is 0.775; in experiment [7], 0.972; in [8], 0.762; in [9], 0.699; in experiment [10], 1.07; in experiment [11] it was 0.116. Also, the composite z-score in experiment [12] was determined as 0.334; in experiment [13] it was 0.959; in experiment [14], 1.15; in the experiment with Lefty1, 0.565; in experiment [16], 0.596. The composite Z-score in experiment [1] was 0.264 (inactive). For the same molecule, the z-score was -0.0253 in experiment [15] and -0.881 (inactive) in experiment [17].
